# Several values for one entry are separate records, joined by “and”; a condition that tells them apart may be missing. Equal entries are not always repeated. Activity calls are given as the source filed them.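 The calls were made as follows, unless noted: active = compounds whose cell count with miR-34 switched on is under 0.7 times the count with it off; inactive = the rest.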
# Tests used:
# [1] = sensitizers of A549 cells to miR-34 induction, primary screen, imaging, A549 dox-inducible miR-34, nuclei and caspase counts (AID 1347080); details: A549 miR-34 inducible, Hoechst nuclei count, 48 h
# [2] = survival rescue of mitochondrial mutant cells in low glucose, primary screen, MELAS cybrids, Rieske KO mouse fibroblasts, CellTiter-Glo (AID 1508586;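 active = mean z-score across replicates of 1.96 or higher in either the MELAS or the Rieske mutant cell line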;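 also: z relative to plate mean and SD of compound and empty wells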)
# [3] = biological target: NAD(+) hydrolase SARM1 (Homo sapiens) (UniProt Q6SZW1); test: SARM1 TIR NADase inhibitors, cell lysate, NAD-Glo luminescence (AID 1508614;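 active = compound whose remaining NAD level is above about 45 nM, limit read from the data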;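 also: higher remaining NAD means stronger inhibition of SARM1 NADase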); details: SAM-TIR HEK293T lysate NADase, at 1 µM, stronger effect = higher value
# NAD(+) hydrolase SARM1 (Homo sapiens), sequence (Q6SZW1 whole entry, looked up, the tested form may be a part): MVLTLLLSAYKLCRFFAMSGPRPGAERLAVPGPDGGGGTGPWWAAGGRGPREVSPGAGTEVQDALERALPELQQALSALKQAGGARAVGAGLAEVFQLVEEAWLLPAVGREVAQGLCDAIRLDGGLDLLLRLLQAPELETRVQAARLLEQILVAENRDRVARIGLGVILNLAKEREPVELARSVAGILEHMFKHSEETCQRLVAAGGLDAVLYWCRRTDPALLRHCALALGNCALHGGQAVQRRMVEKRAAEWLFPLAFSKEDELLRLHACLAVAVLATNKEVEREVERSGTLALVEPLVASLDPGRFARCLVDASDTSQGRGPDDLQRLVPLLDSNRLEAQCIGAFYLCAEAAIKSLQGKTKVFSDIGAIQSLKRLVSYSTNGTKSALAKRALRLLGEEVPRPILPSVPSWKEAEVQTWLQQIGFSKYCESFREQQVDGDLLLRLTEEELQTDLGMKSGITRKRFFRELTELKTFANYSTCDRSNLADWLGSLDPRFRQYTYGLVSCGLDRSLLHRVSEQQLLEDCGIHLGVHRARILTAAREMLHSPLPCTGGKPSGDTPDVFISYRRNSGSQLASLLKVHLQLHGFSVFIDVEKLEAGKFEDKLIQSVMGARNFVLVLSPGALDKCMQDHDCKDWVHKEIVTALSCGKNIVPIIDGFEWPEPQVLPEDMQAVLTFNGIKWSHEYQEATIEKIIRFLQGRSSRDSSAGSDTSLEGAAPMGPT
# [4] = biological target: Mitogen-activated protein kinase 7 (Homo sapiens) (UniProt Q13164); test: ERK5 transactivation activators in reporter cells, primary screen, cell-based, HTS (AID 1508626;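 active = luciferase signal above three times the same-plate solvent-only control wells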;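 also: luciferase driven by Gal4-ERK5 fusion binding five Gal4 sites before minimal TATA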); details: HeLa Gal4-ERK5 transactivation, 18 h, at 5 µM, stronger effect = higher value
# Mitogen-activated protein kinase 7 (Homo sapiens), sequence (Q13164 whole entry, looked up, the tested form may be a part): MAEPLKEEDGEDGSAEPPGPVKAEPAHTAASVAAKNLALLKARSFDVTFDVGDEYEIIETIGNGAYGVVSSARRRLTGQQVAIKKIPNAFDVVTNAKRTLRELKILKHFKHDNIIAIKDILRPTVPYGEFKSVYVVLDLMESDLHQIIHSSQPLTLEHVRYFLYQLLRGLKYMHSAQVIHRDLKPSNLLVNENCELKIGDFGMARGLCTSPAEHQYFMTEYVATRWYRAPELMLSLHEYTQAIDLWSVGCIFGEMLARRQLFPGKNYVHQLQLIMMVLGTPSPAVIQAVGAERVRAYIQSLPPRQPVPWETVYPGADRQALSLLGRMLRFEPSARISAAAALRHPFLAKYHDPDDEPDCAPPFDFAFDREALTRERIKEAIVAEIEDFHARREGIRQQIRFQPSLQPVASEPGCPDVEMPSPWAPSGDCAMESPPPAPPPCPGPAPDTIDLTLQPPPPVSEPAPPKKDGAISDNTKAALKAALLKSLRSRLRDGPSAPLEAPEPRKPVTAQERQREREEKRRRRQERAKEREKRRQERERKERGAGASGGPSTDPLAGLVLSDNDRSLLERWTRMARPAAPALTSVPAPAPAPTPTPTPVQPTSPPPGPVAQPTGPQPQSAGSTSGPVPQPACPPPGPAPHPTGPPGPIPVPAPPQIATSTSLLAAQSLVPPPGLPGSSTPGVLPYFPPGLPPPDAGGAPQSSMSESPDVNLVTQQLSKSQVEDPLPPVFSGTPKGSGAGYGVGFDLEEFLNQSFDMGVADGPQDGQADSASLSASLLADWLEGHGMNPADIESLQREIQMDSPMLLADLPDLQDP
# [5] = viability rescue of complex I mutant cybrids, primary screen, cell-based, galactose medium, ATP luminescence (AID 1645843;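 active = z-score of at least 1.8 in each of two replicates, scored against plate mean and spread of sample wells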;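 also: positive z means more ATP and so rescue of galactose-driven cybrid death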); details: complex I mutant cybrid cells, 72 h, stronger effect = higher value
# [6] = stronger effect = lower value, cell number ratio, induced over uninduced
# [7] = measured here: relative caspase fold change +Dox/-Dox
# [8] = measured here: total cells with miR-34 induction, stronger effect = lower value
# [9] = measured here: total cells without miR-34 induction
# [10] = MELAS cybrid survival, CellTiter-Glo 48 h, stronger effect = higher value
# [11] = Rieske KO mouse fibroblast survival, CellTiter-Glo 72 h
SMILES,"fold change [1, 6]","fold change [1, 7]","cell count [1, 8]","cell count [1, 9]","z-score [2, 10]","z-score [2, 11]",remaining NAD [3],luciferase signal [4],z-score [5]
CC1(C)OC(=O)NC1=O,0.858 (inactive) and 0.827 (inactive),1.35 and 1.46,8730 and 10500,10200 and 12700,-0.0486 (inactive),-0.442,10 nM (inactive),64 AU (inactive),
CCN(CC)CCNC(=O)COc1ccc(OC)cc1,0.859 (inactive) and 0.867 (inactive),1.24 and 3.74,9000 and 11100,10500 and 12800,0.396 (inactive),-0.0981,10 nM (inactive),72 AU (inactive),
Cc1c(N(C)C)c(=O)n(-c2ccccc2)n1C,0.875 (inactive) and 0.837 (inactive),1.16 and 0.645 and 2.71,7950 and 7780 and 11100,9080 and 9290 and 12700,-0.0296 (inactive) and -0.452 (inactive),-0.137 and 0.114,10 nM (inactive),60 AU (inactive),
Cc1c(N(C)CS(=O)(=O)O)c(=O)n(-c2ccccc2)n1C,0.886 (inactive) and 0.92 (inactive),1.09 and 6.36,8550 and 11500,9640 and 12500,-1.12 (inactive),-0.298,10 nM (inactive),40 AU (inactive),
CCN1CCCC(OC(=O)C(c2ccccc2)c2ccccc2)C1 (stereo not drawn),0.985 (inactive) and 0.905 (inactive),0.865 and 4.46,9410 and 10800,9550 and 11900,0.463 (inactive),-0.154,10 nM (inactive),64 AU (inactive),
NC(=O)NC1NC(=O)NC1=O (stereo not drawn),0.95 (inactive) and 0.875 (inactive),1.05 and 3.99,8140 and 12000,8570 and 13800,-0.771 (inactive),0.175,10 nM (inactive),72 AU (inactive),
CCN(CC)CCNC(=O)c1cc(Br)c(N)cc1OC,0.86 (inactive),1.23,8310,9660,-0.546 (inactive),0.146,10 nM (inactive),60 AU (inactive),
CCCCC(CC)CN=C(N)NC(N)=NCCCCCCN=C(N)NC(N)=NCC(CC)CCCC (stereo not drawn),0.778 (inactive),1.43,389,500,-2.81,8.3,10 nM (inactive),88 AU (inactive),
O=C(O)CCCC[C@@H]1SC[C@@H]2NC(=O)N[C@@H]21,0.845 (inactive),1.66,8760,10400,-0.325 (inactive),-0.214,10 nM (inactive),256 AU (inactive),
O=C1c2ccccc2C(=O)C1c1ccccc1,0.851 (inactive) and 1.01 (inactive) and 0.873 (inactive),1.04 and 0.811 and 1.49,8760 and 1750 and 10200,10300 and 1740 and 11700,-0.152 (inactive) and 0.54 (inactive),-0.0639 and -0.0998,10 nM (inactive),52 AU (inactive),
Cc1c(NC(=O)c2cccnc2)c(=O)n(-c2ccccc2)n1C,0.892 (inactive),1.07,8460,9480,0.707 (inactive),0.58,10 nM (inactive),56 AU (inactive),
CCOc1ccc(NC(C)=O)cc1,0.886 (inactive) and 0.916 (inactive),1.49 and 0.787 and 3.07,9560 and 7800 and 11500,10800 and 8520 and 12600,-0.475 (inactive) and -0.0201 (inactive),-0.108 and 0.061,10 nM (inactive),68 AU (inactive),
NC(N)=NS(=O)(=O)c1ccc(N)cc1,0.891 (inactive) and 0.893 (inactive) and 0.92 (inactive),1.33 and 1.72 and 4.63,7720 and 8610 and 11300,8670 and 9630 and 12200,-0.23 (inactive) and -0.511 (inactive),-0.172 and -0.306,10 nM (inactive),188 AU (inactive),
Nc1ncnc2c1ncn2[C@@H]1O[C@H](COP(=O)(O)O)[C@@H](O)[C@H]1O,0.848 (inactive),1.03,9640,11400,0.774 (inactive),0.196,10 nM (inactive),292 AU (active),
CCCCOc1ccc(C(=O)CCN2CCCCC2)cc1,0.869 (inactive) and 0.898 (inactive) and 0.904 (inactive),1.13 and 0.697 and 1.7,8270 and 5950 and 11300,9520 and 6630 and 12500,-0.438 (inactive) and 1.08 (inactive),0.0294 and 0.0562,10 nM (inactive),40 AU (inactive),
Cc1cc(-c2ccccc2)nnc1NCCN1CCOCC1,0.881 (inactive) and 0.888 (inactive),0.934 and 3.7,8700 and 11800,9870 and 13300,0.442 (inactive),0.39,10 nM (inactive),48 AU (inactive),
O=c1ccc2ccccc2o1,0.91 (inactive) and 0.88 (inactive),0.575 and 1.07,7780 and 10900,8550 and 12300,-0.266 (inactive),-0.22,10 nM (inactive),48 AU (inactive),
CCCCOc1ccc(OCCCN2CCOCC2)cc1,0.766 (inactive) and 0.863 (inactive) and 0.924 (inactive),1.42 and 1.47 and 3.29,7600 and 7830 and 11600,9930 and 9070 and 12500,-0.0227 (inactive) and 0.258 (inactive),-0.168 and -0.646,10 nM (inactive),36 AU (inactive),
O=C(O)CCNC(=O)c1ccccc1,0.9 (inactive),0.686,8280,9200,-0.217 (inactive),-0.148,10 nM (inactive),20 AU (inactive),
CC1=C(C(=O)O)N2C(=O)[C@@H](NC(=O)[C@H](N)c3ccc(O)cc3)[C@H]2SC1,0.85 (inactive),1.87,8500,10000,0.444 (inactive),0.13,10 nM (inactive),108 AU (inactive),
CC(NCCC(c1ccccc1)c1ccccc1)c1ccccc1 (stereo not drawn),0.975 (inactive),1.46,2830,2900,-0.775 (inactive),-0.331,10 nM (inactive),36 AU (inactive),
CCOC(=O)NNc1nncc2ccccc12,0.882 (inactive),0.778,8120,9200,-0.647 (inactive),-0.171,10 nM (inactive),36 AU (inactive),
O=C(O)CCC(=O)c1ccc(-c2ccccc2)cc1,0.889 (inactive) and 0.912 (inactive) and 0.859 (inactive),0.334 and 2.8 and 1.54,8550 and 11300 and 9420,9620 and 12400 and 11000,0.38 (inactive) and 0.679 (inactive),0.124 and 0.414,10 nM (inactive),68 AU (inactive),0.975 (inactive)
CN1CCOC(c2ccccc2)c2ccccc2C1 (stereo not drawn),0.979 (inactive) and 0.925 (inactive),1.1 and 3.08,8830 and 11200,9020 and 12100,0.332 (inactive),0.617,10 nM (inactive),120 AU (inactive),
C[N+]12CCC(CC1)C(OC(=O)C(O)(c1ccccc1)c1ccccc1)C2 (stereo not drawn),0.841 (inactive) and 0.859 (inactive),1.4 and 1.29,8530 and 9960,10100 and 11600,0.605 (inactive),-0.405,10 nM (inactive),48 AU (inactive),
C[C@]12CCC(=O)C=C1C=C[C@@H]1[C@@H]2CC[C@@]2(C)[C@H]1CC[C@@]21CCC(=O)O1,0.826 (inactive),1.19,8530,10300,-0.57 (inactive) and -0.163 (inactive),-0.749 and -0.289,10 nM (inactive),40 AU (inactive),-0.645 (inactive)
CCN(CC)CCOC(=O)C(Cc1cccc2ccccc12)CC1CCCO1 (stereo not drawn),0.845 (inactive) and 0.836 (inactive),1.23 and 5.94,9000 and 10700,10700 and 12800,0.101 (inactive),-0.0853,10 nM (inactive),36 AU (inactive),
